Assay outcomes deposited in PubChem by National Center for Advancing Translational Sciences (NCATS).
PKM2 activator: increases activity of human pyruvate kinase M2 | purified PKM2, Kinase-Glo ATP luminescence, activation; response scale: 0% is enzyme alone, no compound | Potency, µM (highest dose often 57.5 µM), inactives show top-dose activation, most hits filed as activators | AID 1631 | actives 0.34% (n = 260,000); also: potency is read from the fitted curve at half-maximal effect; nearly all actives have a fitted effect of over 55% in size
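ATP formation by purified human PK-M2, quantified via coupled luciferase luminescence after 1 h at room temperature with 0.1 mM ADP and 0.5 mM PEP final.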
RORgamma inh: blocks mouse ROR gamma transcriptional activity; P51450; Drosophila S2 Gal4-RORgamma UAS-luciferase reporter, 20 h; Potency, µM (doses to about 53.6 µM), for inactives: at the top dose activity change, negative = inhibition, hits mostly inhibitors; actives 5.4% (n = 310,000); also: potency is read from the fitted curve at half-maximal effect; nearly all actives have a fitted effect of over 60% in size
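In this cell-based reporter format, copper sulfate (700 uM final) drives Gal4–ROR gamma fusion expression from a metallothionein promoter in Drosophila Schneider cells; compounds preincubated 1 hr, reporter read after 20 hr at ambient temperature.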
Gal4-VP16 FLuc: Gal4-VP16 reporter inhibition counter-screen. Drosophila S2 Gal4-VP16 UAS-luciferase, luminescence, 20 h. Potency, µM (series often up to 53.6 µM), without a hit: top-dose activity, negative = inhibition, hits mostly inhibitors. actives 3.5% (n = 310,000);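 also: Gal4-VP16 expression switched on by copper sulfate through the metallothionein promoter; potency is read from the fitted curve at half-maximal effect; nearly all actives have a fitted effect of over 50% in size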
CtBP-E1A blk: blocks the CtBP interaction with E1A | AlphaScreen GST-E1A/His-CtBP binding, 1536-well; stronger effect = lower value | activity change, % (test concentration not listed) | actives 0.49% (n = 340,000); in the data active = activity change below about -65%; inconclusive = mostly about -30% to -63%
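Protein mix (5X: 125 nM each GST-E1A, His-CtBP) was incubated with pinned compound 2 h at 37 deg C in dark, in 50 mM Tris pH 8.0 buffer with 300 mM NaCl. Glutathione donor and nickel acceptor beads followed; AlphaScreen signal read after 1 h.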
Six1-Eya2 blk: Six1/Eya2 interaction inhibition | actives 0.56% (n = 360,000) | Q15475+O00167 | AlphaScreen GST-Six1/His-Eya2 binding, biochemical; stronger effect = lower value | AID 651725 | activity change, % (no concentration beside the values); in the data active = activity change below about -65%; inconclusive = mostly about -30% to -63%
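AlphaScreen luminescence read after one hour at 37 °C in darkness. Pin-transferred compounds met GST-Six1 and His-Eya2 protein (5X stock 250 nM/500 nM) plus glutathione donor and Ni-chelate acceptor beads (5X, 50 ug/mL).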
Active calls of the source: *; u = inconclusive; x = no result shown; [ ] = remark or other dose. Shown are actives, neighbours in structure and some others; about 5.6% of the full set was active somewhere. Unless noted, calls follow the shape of the dose curve; as a rule, active = well fitted curve in the direction sought with a large enough effect; inconclusive = small, poorly fitted or top-dose-only effect, or another doubt; inactive = no such curve, though single readings can be large; an effect the other way counts as inactive or inconclusive. % is scaled to controls: 0 for no effect and ±100 for the full control effect.

SMILES	PKM2 activator	RORgamma inh	Gal4-VP16 FLuc	CtBP-E1A blk	Six1-Eya2 blk
Cc1cc(C)nc(Nc2n[nH]c(COc3ccc(Cl)cc3)n2)n1	0%	-22%	-11%	3	7
Cc1csc2cc(-c3cccc([N+](=O)[O-])c3)c(-c3cccc([N+](=O)[O-])c3)c[n+]12	-7%	-1%	0%	0	4
CCOC(=O)c1ccccc1NC(=O)CN1C(=O)NC(C)(CCc2ccccc2)C1=O (stereo not drawn)	x	x	x	0	2
O=C(O)C1CCC(N2C(=O)c3cccc([N+](=O)[O-])c3C2=O)CC1 (stereo not drawn)	1%[11.5 µM]	u	-4%	8	-5
O=C(NCc1cccs1)[C@@H]1CCCN1S(=O)(=O)c1ccccc1F	x	x	x	-1	10
CC(CCc1ccccc1)NC(=O)C(=O)NCc1ccccc1 (stereo not drawn)	2%	4%	-6%	-5	15
COc1ccc(C2=Cc3ccccc3C(CC(=O)C3CC3)N2c2ccc(-c3cc(OC)c(OC)c(OC)c3)cc2)cc1 (stereo not drawn)	x	x	x	23	14
C/C(=N/NC(=O)c1cc(C2CC2)[nH]n1)c1cccs1	-37%	11µM*	10µM*	2	23
C#CCNC(=O)C1CCN(c2cc(C)nc(-c3ccccc3)n2)CC1	-4%	3%	3%	11	3
CN(c1cccc(Cl)c1)S(=O)(=O)c1cccc(C(=O)Nc2nc3ccccc3[nH]2)c1	0%	2.8µM*	3.5µM*	-10	-15
C=CCn1cc(/C=N/Nc2nc3ccccc3[nH]2)c2ccccc21	19%	4.5µM*	7.1µM*	u	-29
Cc1ccccc1NC(=O)/C=C/c1cccs1	-13%	u	u	2	0
COc1cccc(C(=O)Nc2nnc(-c3cccs3)o2)c1	-29%	0.63µM*	0.79µM*	-25	-20
Cc1cc([N+](=O)[O-])ccc1NC(=O)CN1C2CCC1CC(NC(=O)NC13CC4CC(CC(C4)C1)C3)C2 (stereo not drawn)	-10%	u	u	-8	0
c1ccc(CNc2ncnc3sccc23)cc1	5%[0.46 µM]	-12%	18µM*	x	7
CCCCn1c(=S)[nH]c2c(=O)n(C)c(=O)n(C)c21	x	x	x	-6	-7
Cc1ccc(-c2csc(=S)[nH]2)cc1	-4%	7.1µM*	u	-5	-3
COc1ccc(OC)c(NC(=S)NC(=O)c2ccc(Br)o2)c1	2%	4µM*	u	-7	7
Cc1cccc(NC(=O)CSc2nnc(-c3ccccc3C)o2)c1	-7%	5µM*	1%	1	-1
Cc1ccc(-n2ncc3c(NNC(=O)c4ccco4)ncnc32)cc1Cl	3%	3.2µM*	4µM*	1	3
CCCn1c(SCC(=O)N(C)CC(=O)Nc2ccc(Cl)cc2)n[nH]c1=O	x	x	x	-5	-15
CC(C)(C)c1ccc(C(=O)c2c[nH]c(C(=O)NCC3CCCO3)c2)cc1 (stereo not drawn)	-1%	u	13µM*	-2	-6
CCCCc1ccccc1NC(=S)NC1CCCC1	1%	3.2µM*	4.5µM*	-5	-7
COc1ccc(C(=O)N/N=C/c2c[nH]c3ccccc23)cc1	-3%[11.5 µM]	0%	3%	-4	-2
COc1cccc(CN2CC(C(=O)NCCc3cn4cccnc4n3)CCC2=O)c1 (stereo not drawn)	x	x	x	3	-2
COc1ccc2nc(/C=N/NC(=O)[C@@H]3CCCN3C(=O)OC(C)(C)C)ccc2c1	-12%	-30%	-4%	-13	-20
CCn1nc(C)c(CN2CCCC(CNS(=O)(=O)c3ccc(OC)cc3)C2)c1C (stereo not drawn)	-1%	2%	-5%	0	24
